# Test results reported in the supplement of paper PMC12350171.
# Counter-ions that a name gives are not always drawn.
# Tested on: Haemophilus parainfluenzae
# Assay: growth AUC normalised to DMSO control (fraction of control); higher = less growth inhibition, active = hit call of the paper
# Conditions: 20 µM;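 active = AUC significantly below DMSO controls by Student t-fit with adjusted P under 0.01; inactive = not significantly reduced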
# Method in brief: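 For the AUC endpoint, growth curves were integrated by the trapezoidal rule up to the exponential-to-stationary transition and normalised to DMSO controls on the same plate. The curves came from OD578 readings taken hourly for 24 h, in three biological replicates. Pathogens had been passaged anaerobically twice and inoculated at an OD578 of 0.01 into pre-reduced mGAM plates carrying 20 μM compound and 1% DMSO, sealed with breathable membranes. Medium for Haemophilus parainfluenzae also contained hemin and NAD.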
row,Compound,growth AUC normalised to DMSO control
1,CCOC(=O)c1ccc(OC(=O)CCCCCNC(=N)N)cc1 [Gabexate mesilate],0.919 (inactive)
2,O=C1NCN(c2ccccc2)C12CCN(CCCC(c1ccc(F)cc1)c1ccc(F)cc1)CC2 [Fluspirilene],1.05 (inactive)
3,COC(=O)Nc1nc2ccc(SC(C)C)cc2[nH]1 [Methiazole],1.05 (inactive)
4,COC(=O)C1=C(C)NC(C)=C(C(=O)OC(C)C)C1c1cccc2nonc12 (centres undefined) [Isradipine],1.02 (inactive)
5,COc1ccc(C(=O)c2ccccc2)c(O)c1 [Oxybenzone],1.06 (inactive)
6,C[N+]1(C)CCC(=C(c2ccccc2)c2ccccc2)CC1 [Diphemanil methylsulfate],0.949 (inactive)
7,CC[N+](C)(C)Cc1ccccc1Br [Bretylium tosylate],1.02 (inactive)
8,CCN1CCN(C(=O)N[C@@H](C(=O)N[C@@H]2C(=O)N3C(C(=O)O)=C(CSc4nnnn4C)CS[C@H]23)c2ccc(O)cc2)C(=O)C1=O [Cefoperazone dihydrate],0.0355 (active)
9,COc1ccc(/C=C/C(=O)Nc2ccccc2C(=O)O)cc1OC [Tranilast],1.01 (inactive)
10,O=C1CCc2cc(OCCCCc3nnnn3C3CCCCC3)ccc2N1 [Cilostazol],1.26 (inactive)
11,CC1CCc2c(N3CCC(O)CC3)c(F)cc3c(=O)c(C(=O)O)cn1c23 (centres undefined) [Nadifloxacin],0.0309 (active)
12,C[C@]12CC[C@@H]3c4ccc(O)cc4CC[C@H]3[C@@H]1C[C@@H](O)[C@@H]2O [Estriol],1.02 (inactive)
13,CC(C)NNC(=O)c1ccncc1 [Iproniazide phosphate],1.04 (inactive)
14,CCc1cc(C(N)=S)ccn1 [Ethionamide],0.983 (inactive)
15,CN1C(=O)CC(c2ccccc2)C1=O (centres undefined) [Phensuximide],1.01 (inactive)
16,OCCOCCN1CCN(C2=Nc3ccccc3Sc3ccccc32)CC1 [Quetiapine hemifumarate],0.997 (inactive)
17,Cn1cnc2c1c(=O)[nH]c(=O)n2C [Theobromine],1.06 (inactive)
18,CCN(CC)CCNC(=O)c1cc(S(C)(=O)=O)ccc1OC [Tiapride hydrochloride],0.993 (inactive)
19,Cc1c(NC(C)C)c(=O)n(-c2ccccc2)n1C [Isopyrin hydrochloride],0.967 (inactive)
20,COc1ccc(CN(CCN(C)C)c2ccccn2)cc1 [Pyrilamine maleate],0.99 (inactive)

row,Compound,growth AUC normalised to DMSO control
1,CN1CCC(=C2c3ccccc3Sc3ccccc32)CC1 [Pimethixene maleate],0.908 (inactive)
2,COc1ccc(C(=O)c2ccccc2O)c(O)c1 [Dioxybenzone],0.992 (inactive)
3,CC(C)NCC(O)COc1ccc(COCCOC(C)C)cc1 (centres undefined) [Bisoprolol hemifumarate],1.13 (inactive)
4,CCCOc1ccc(C(=O)OCCN(CC)CC)cc1N [Proparacaine hydrochloride],1.01 (inactive)
5,CC(C)(C)NCC(O)COc1cccc2c1CC(O)C(O)C2 (centres undefined) [Nadolol],1 (inactive)
6,OCc1cc(C(O)CNCCCCCCOCCCCc2ccccc2)ccc1O (centres undefined) [Salmeterol],0.962 (inactive)
7,CC[C@H](C)C(=O)O[C@H]1C[C@@H](C)C=C2C=C[C@H](C)[C@H](CC[C@@H]3C[C@@H](O)CC(=O)O3)[C@H]21 [Lovastatin],0.984 (inactive)
8,CC1(C)S[C@@H]2[C@H](NC(=O)Cc3ccccc3)C(=O)N2[C@H]1C(=O)O [Benzylpenicillin sodium],0.0512 (active)
9,CC1(C)NC(=O)N(c2ccc([N+](=O)[O-])c(C(F)(F)F)c2)C1=O [Nilutamide],0.977 (inactive)
10,CC(=O)S[C@@H]1CC2=CC(=O)CC[C@]2(C)[C@H]2CC[C@@]3(C)[C@@H](CC[C@@]34CCC(=O)O4)[C@H]12 [Spironolactone],0.891 (inactive)
11,O=c1oc2ccccc2c(O)c1Cc1c(O)c2ccccc2oc1=O [Dicumarol],1.31 (inactive)
12,CC(C)(Oc1ccc(C2CC2(Cl)Cl)cc1)C(=O)O (centres undefined) [Ciprofibrate],1.01 (inactive)
13,N[C@@H]1CONC1=O [D-cycloserine],1.04 (inactive)
14,Cc1c(Cl)cccc1Nc1ccccc1C(=O)O [Tolfenamic acid],0.852 (active)
15,Nc1nc(=O)c2c([nH]1)NC[C@@H](CNc1ccc(C(=O)N[C@@H](CCC(=O)O)C(=O)O)cc1)N2C=O [Folinic acid calcium salt],1 (inactive)
16,CN(C)CCOC(c1ccc(Cl)cc1)c1ccccn1 (centres undefined) [Carbinoxamine maleate salt],1.08 (inactive)
17,O=C(O)Cc1ccc(-c2ccccc2)cc1 [Felbinac],0.948 (inactive)
18,Cc1cc(=O)oc2cc(O)ccc12 [Hymecromone],1 (inactive)
19,CN[C@@H]1[C@H](O)[C@H](NC)[C@H]2O[C@@]3(O)C(=O)C[C@@H](C)O[C@H]3O[C@@H]2[C@H]1O [Spectinomycin dihydrochloride],0.117 (active)
